Reference: PubChem BioAssay (NCI)
About 83,000 compounds went through this panel and 20% of them were active in at least one assay; those are over-represented in the sample as a whole.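 Note: values are percent growth. 100 is the growth of untreated cells, values between 100 and 0 indicate rising inhibition; between -100 and 0 indicates cell death.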 Values without a mark were called inactive. Calls of active or inactive are those of the source. How the source made its calls: active means growth percent below 10; inactive means the rest.

Legend:
Assay in all cases: NCI-60 one-dose screen, 48 h (100 = growth as untreated, 0 = no growth, -100 = all killed)
Conditions in all cases: 10 µM unless noted
HCT-15 colon = tested on: HCT-15 colon
HT29 colon = tested on: HT29 colon
SNB-75 CNS = tested on: SNB-75 CNS
SNB-19 CNS = tested on: SNB-19 CNS
U251 CNS = tested on: U251 CNS
PC-3 prostate = tested on: PC-3 prostate
SK-MEL-5 melanoma = tested on: SK-MEL-5 melanoma
LOX IMVI melanoma = tested on: LOX IMVI melanoma
SK-MEL-28 melanoma = tested on: SK-MEL-28 melanoma
SK-MEL-2 melanoma = tested on: SK-MEL-2 melanoma
EKVX NSCLC = tested on: EKVX NSCLC
SN12C renal = tested on: SN12C renal
UO-31 renal = tested on: UO-31 renal
TK-10 renal = tested on: TK-10 renal
ACHN renal = tested on: ACHN renal
CAKI-1 renal = tested on: CAKI-1 renal
A498 renal = tested on: A498 renal
CCRF-CEM leukemia = tested on: CCRF-CEM leukemia
MOLT-4 leukemia = tested on: MOLT-4 leukemia
UACC-62 melanoma = tested on: UACC-62 melanoma

## Cn1cc(-c2cc(N)n3nc(-c4c[nH]c5ccccc45)cc3n2)c2cc(Br)ccc21
HCT-15 colon
  growth: -76.6% (active)
HT29 colon
  growth: -52% (active)
SNB-75 CNS
  growth: -47.7% (active)
SNB-19 CNS
  growth: -85.9% (active)
U251 CNS
  growth: -95.2% (active)
PC-3 prostate
  growth: -42.7% (active)
SK-MEL-5 melanoma
  growth: -94.5% (active)
LOX IMVI melanoma
  growth: -79.3% (active)
SK-MEL-28 melanoma
  growth: -59.1% (active)
SK-MEL-2 melanoma
  growth: -65.4% (active)
EKVX NSCLC
  growth: -86.5% (active)
SN12C renal
  growth: -78.8% (active)
UO-31 renal
  growth: -82.3% (active)
TK-10 renal
  growth: -94.6% (active)
ACHN renal
  growth: -87.7% (active)
CAKI-1 renal
  growth: -87.3% (active)
A498 renal
  growth: -92.5% (active)
CCRF-CEM leukemia
  growth: -22.9% (active)
MOLT-4 leukemia
  growth: 7.68% (active)

## FC(F)(F)CN1CCN(CCn2c(C(F)(F)F)cc3c(Cl)ncnc32)CC1
HCT-15 colon
  growth: -56.7% (active)
HT29 colon
  growth: 12.5%
SNB-75 CNS
  growth: -32.1% (active)
SNB-19 CNS
  growth: -87.5% (active)
U251 CNS
  growth: -12.6% (active)
PC-3 prostate
  growth: 18.2%
SK-MEL-5 melanoma
  growth: 9.63% (active)
UACC-62 melanoma
  growth: 28.4%
SK-MEL-28 melanoma
  growth: 31.3%
EKVX NSCLC
  growth: 70.8%
SN12C renal
  growth: 34.8%
UO-31 renal
  growth: -95.1% (active)
TK-10 renal
  growth: 114%
ACHN renal
  growth: -63% (active)
CAKI-1 renal
  growth: 24.1%
A498 renal
  growth: 104%
CCRF-CEM leukemia
  growth: -16.8% (active)
MOLT-4 leukemia
  growth: -39% (active)

## OC(c1ccccc1)(c1ccccc1)C1CCN(c2ccc3nnc(Cl)n3n2)CC1
HCT-15 colon
  growth: 18.1%
HT29 colon
  growth: 26.8%
SNB-75 CNS
  growth: 61.3%
SNB-19 CNS
  growth: 63.3%
U251 CNS
  growth: 45.9%
PC-3 prostate
  growth: 16.2%
SK-MEL-5 melanoma
  growth: -84.6% (active)
LOX IMVI melanoma
  growth: 38.3%
SK-MEL-28 melanoma
  growth: 52.2%
SK-MEL-2 melanoma
  growth: 31.3%
EKVX NSCLC
  growth: 19.9%
SN12C renal
  growth: 50.1%
UO-31 renal
  growth: -74.1% (active)
TK-10 renal
  growth: 49.7%
ACHN renal
  growth: 29.7%
CAKI-1 renal
  growth: 30.8%
A498 renal
  growth: 77.8%
CCRF-CEM leukemia
  growth: 18.2%
MOLT-4 leukemia
  growth: -2.45% (active)

## COc1cccc(NC(=O)c2ccc(NC(=O)CCl)s2)c1
HCT-15 colon
  growth: -29.7% (active)
HT29 colon
  growth: -7.55% (active)
SNB-75 CNS
  growth: 74.6%
SNB-19 CNS
  growth: 73.8%
U251 CNS
  growth: -39.9% (active)
PC-3 prostate
  growth: -12.4% (active)
SK-MEL-5 melanoma
  growth: 32.1%
LOX IMVI melanoma
  growth: -94.9% (active)
SK-MEL-28 melanoma
  growth: 51%
SK-MEL-2 melanoma
  growth: 79.6%
EKVX NSCLC
  growth: 95%
SN12C renal
  growth: -14.4% (active)
UO-31 renal
  growth: 62.1%
TK-10 renal
  growth: 54.8%
ACHN renal
  growth: 66.4%
CAKI-1 renal
  growth: 53.8%
A498 renal
  growth: 108%
CCRF-CEM leukemia
  growth: 1.03% (active)
MOLT-4 leukemia
  growth: -7.31% (active)

## CN1C(=O)C(O)(CC(=O)c2cc3ccccc3oc2=O)c2ccccc21 (stereo unspecified)
HCT-15 colon
  growth: 94.7%
HT29 colon
  growth: 104%
SNB-75 CNS
  growth: 107%
SNB-19 CNS
  growth: 93.3%
U251 CNS
  growth: 97.2%
PC-3 prostate
  growth: 92.4%
SK-MEL-5 melanoma
  growth: 100%
LOX IMVI melanoma
  growth: 87.9%
SK-MEL-28 melanoma
  growth: 107%
SK-MEL-2 melanoma
  growth: 111%
EKVX NSCLC
  growth: 90.1%
SN12C renal
  growth: 88.8%
UO-31 renal
  growth: 57.3%
TK-10 renal
  growth: 116%
ACHN renal
  growth: 98.1%
CAKI-1 renal
  growth: 86.1%
A498 renal
  growth: 162%
CCRF-CEM leukemia
  growth: 92%
MOLT-4 leukemia
  growth: 83.4%

## CC[C@]12C=CCN3CC[C@@]4(c5ccc(OC)cc5N(C)[C@H]4[C@@](O)(C(=O)OC)[C@@H]1OC(=O)CCCC[P+](c1ccc(F)cc1)(c1ccc(F)cc1)c1ccc(F)cc1)[C@@H]32
HCT-15 colon
  growth: 102%
HT29 colon
  growth: 15.9%
SNB-75 CNS
  growth: -5.3% (active)
SNB-19 CNS
  growth: 6.61% (active)
U251 CNS
  growth: 13%
PC-3 prostate
  growth: 15.7%
SK-MEL-5 melanoma
  growth: -59.7% (active)
LOX IMVI melanoma
  growth: 25%
SK-MEL-28 melanoma
  growth: -54.9% (active)
SK-MEL-2 melanoma
  growth: -54% (active)
EKVX NSCLC
  growth: 53%
SN12C renal
  growth: 10.6%
UO-31 renal
  growth: 85.9%
TK-10 renal
  growth: 70.2%
ACHN renal
  growth: 103%
CAKI-1 renal
  growth: 73.2%
A498 renal
  growth: 99.2%
CCRF-CEM leukemia
  growth: 19.9%
MOLT-4 leukemia
  growth: 29.1%

## Cc1ccc2nc(NC(=O)Nc3cccc(Cl)c3)sc2c1
HCT-15 colon
  growth: 92%
HT29 colon
  growth: 104%
SNB-75 CNS
  growth: 108%
SNB-19 CNS
  growth: 103%
U251 CNS
  growth: 111%
PC-3 prostate
  growth: 92.4%
SK-MEL-5 melanoma
  growth: 97.2%
LOX IMVI melanoma
  growth: 88.1%
SK-MEL-28 melanoma
  growth: 112%
SK-MEL-2 melanoma
  growth: 114%
EKVX NSCLC
  growth: 87.7%
SN12C renal
  growth: 103%
UO-31 renal
  growth: 82%
TK-10 renal
  growth: 114%
ACHN renal
  growth: 105%
CAKI-1 renal
  growth: 90.7%
A498 renal
  growth: 144%
CCRF-CEM leukemia
  growth: 89.6%
MOLT-4 leukemia
  growth: 82.9%

## CCc1ccccc1NC(=O)N/C(N)=N/c1nc2ccccc2s1
HCT-15 colon
  growth: 0.728% (active)
HT29 colon
  growth: -25% (active)
SNB-75 CNS
  growth: 3.91% (active)
SNB-19 CNS
  growth: 9.49% (active)
U251 CNS
  growth: -18.9% (active)
PC-3 prostate
  growth: 21.8%
SK-MEL-5 melanoma
  growth: -59.1% (active)
UACC-62 melanoma
  growth: 13.8%
SK-MEL-28 melanoma
  growth: 38%
SK-MEL-2 melanoma
  growth: 10.6%
EKVX NSCLC
  growth: 27.6%
SN12C renal
  growth: 0.486% (active)
UO-31 renal
  growth: 34.7%
TK-10 renal
  growth: 19.8%
ACHN renal
  growth: 1.6% (active)
CAKI-1 renal
  growth: 4.86% (active)
A498 renal
  growth: 60.3%
CCRF-CEM leukemia
  growth: 4.47% (active)
MOLT-4 leukemia
  growth: 6.27% (active)
